Inconclusive results are not listed. Calls of active or inactive are those of the source. Calls come from the whole dose curve; as a rule, active = well fitted cell-killing curve with a large enough effect; inconclusive = small, poorly fitted or top-dose-only effect, or effect the other way; inactive = no such curve, though single readings can be large or run the other way.
Experiment: Quantitative High-Throughput drug screen in 47 multiple myeloma cell lines against the NCATS MIPE library collection: JIM1_ECACC cell viability assay (AID 1918964)
Details: JIM1 myeloma viability, CellTiter-Glo ATP luminescence, 48 h; series mostly up to 45.8 µM
How it was run: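 Viability readout: CellTiter-Glo luminescence following 5 min room-temperature incubation with reagent. Prior exposure: 48 h, 37C, humidified 5% CO2, 500 cells per well.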
Potency is the fitted concentration of half-maximal effect.

| Structure (SMILES) | Potency |
| --- | --- |
| OC(c1cc(C(F)(F)F)nc2c(C(F)(F)F)cccc12)C1CCCCN1 (stereo not given) | 16.6 µM (active) |
| CCN(CC)CCCCNc1nc2cc(Cl)c(Cl)cc2nc1-c1ccc(-c2cccs2)s1 | 9.35 µM (active) |
| CN1[C@H]2CC[C@H]1CC(OC(=O)c1c[nH]c3ccccc13)C2 (stereo not given in full) | inactive |
| COc1nc(C)cnc1NS(=O)(=O)c1cccnc1-c1ccc(-c2nnco2)cc1 | inactive |
| CN(C)CC[C@H](CSc1ccccc1)Nc1ccc(S(=O)(=O)NC(=O)c2ccc(N3CCN(Cc4ccccc4-c4ccc(Cl)cc4)CC3)cc2)cc1[N+](=O)[O-] | 1.48 µM (active) |
| CC[C@H](CC#N)OC(=O)N[C@@H](C)c1cccc(NC(=O)Nc2ccc(-c3cnco3)c(OC)c2)c1 | 13.2 µM (active) |
| CN[C@@H](C)[C@H]1[C@H](O)C[C@@]2(C)[C@@H]3CC[C@H]4C(C)(C)[C@@H](NC)CC[C@@]45C[C@@]35CC[C@]12C | inactive |
| NC1(C(=O)N[C@@H](CCO)c2ccc(Cl)cc2)CCN(c2ncnc3[nH]ccc23)CC1 | 0.209 µM (active) |
| Cc1cn([C@@H]2C[C@@H](O)[C@H](CO)O2)c(=O)[nH]c1=O | inactive |
| CC(=O)NCCC(=O)N[C@@H](CCC(N)=O)C(=O)N[C@@H](CO)C(=O)N[C@@H](CCC(N)=O)C(=O)N[C@@H](CCC(N)=O)C(=O)N[C@H](C(=O)N[C@@H](Cc1ccccc1)C(=O)N[C@]1(C)CCCCCCC=CCCC[C@@](C)(C(=O)N[C@@H](CCC(N)=O)C(=O)N[C@@H](CC(N)=O)C(N)=O)NC(=O)[C@H](CC(C)C)NC(=O)[C@H](CC(C)C)NC(=O)[C@@H](CCCNC(=N)N)NC(=O)[C@H](Cc2c[nH]c3ccccc23)NC(=O)[C@H](CC(C)C)NC(=O)[C@H](CC(N)=O)NC1=O)[C@H](C)O | 7.43 µM (active) |
